The full ranking holds about 16,000 sequences; the median of “e-score” is about -0.044, and the highest 2% start at about 0.38. The entries come from a sample that favours the highest values as a whole.
Target: T1, GST-NbGlk1(82-244) (Nicotiana benthamiana)
T1 chain: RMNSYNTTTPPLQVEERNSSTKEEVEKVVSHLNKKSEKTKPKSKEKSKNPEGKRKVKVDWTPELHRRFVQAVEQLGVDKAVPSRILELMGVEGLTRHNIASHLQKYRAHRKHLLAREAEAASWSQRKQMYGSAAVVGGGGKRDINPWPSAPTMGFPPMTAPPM
Test: protein-binding microarray; NbGlk1 is a Golden2-like transcription factor of Nicotiana benthamiana; high values mean tight binding
Details: protein: recombinant; tags: GST (pTH6838); dsDNA, one strand shown

Row | Sequence | binding signal [E-score]
1 | AATCAAGA | 0.308 ± 0.0329
2 | ATTTCTTG | 0.258 ± 0.105
3 | ATCGGTAA | 0.201 ± 0.0464
4 | AAATTGCG | 0.262 ± 0.0556
5 | ATTACGCA | 0.355 ± 0.0219
6 | ATATGCAC | 0.266 ± 0.0704
7 | CAATCCAC | 0.328 ± 0.0614
8 | CAATCTTC | 0.294 ± 0.0422
9 | AGCGATTC | 0.253 ± 0.0595
10 | CAGATCCA | 0.23 ± 0.064
11 | AATATCGA | 0.326 ± 0.0506
12 | AATATCTC | 0.391 ± 0.0345
13 | AAGATATG | 0.352 ± 0.0302
14 | ATATTAAG | 0.251 ± 0.0913
15 | ATTTCGAA | 0.316 ± 0.0613
16 | ATCTGGTA | 0.238 ± 0.087
17 | ATTTCATC | 0.269 ± 0.0106
18 | ATCCTCAG | 0.231 ± 0.0659
19 | CAATCCAA | 0.298 ± 0.0654
20 | ATTGCAAT | 0.305 ± 0.0598
21 | AATCCCGG | 0.326 ± 0.0261
22 | ACGGATTC | 0.405 ± 0.00859
23 | AGGAATCG | 0.295 ± 0.0158
24 | ACGATTGC | 0.345 ± 0.0699
25 | AATCTTGG | 0.386 ± 0.0186

Row | Sequence | binding signal [E-score]
26 | AGATCCCC | 0.378 ± 0.0125
27 | ATCCTCAT | 0.212 ± 0.0808
28 | ATCTGGGG | 0.27 ± 0.147
29 | CAAGATCC | 0.33 ± 0.0132
30 | ATGAAATC | 0.4523 ± 0.00241
31 | AAAATTAC | 0.203 ± 0.0427
32 | ACGAAAAT | 0.272 ± 0.0271
33 | AAATTCTA | 0.245 ± 0.0867
34 | CACACAGA | 0.201 ± 0.0131
35 | ATATTCGC | 0.321 ± 0.0229
36 | ATCCCCAA | 0.276 ± 0.0488
37 | AAGATACG | 0.319 ± 0.0229
38 | ATGAGATC | 0.369 ± 0.0039
39 | ACATGGAT | 0.276 ± 0.0921
40 | ATTATTTC | 0.219 ± 0.0605
41 | AAATCAGG | 0.365 ± 0.0118
42 | AAATATCA | 0.367 ± 0.0296
43 | ACAAATCT | 0.374 ± 0.0338
44 | CAGAATTC | 0.234 ± 0.013
45 | AATCTTGT | 0.397 ± 0.0291
46 | ATGTAGTA | 0.223 ± 0.0748
47 | ATATATCG | 0.276 ± 0.0574
48 | AATCAAGC | 0.22 ± 0.0411
49 | AATCAGGG | 0.313 ± 0.0785
50 | ATAAATCA | 0.239 ± 0.0998

Row | Sequence | binding signal [E-score]
51 | AATTTCCG | 0.257 ± 0.00588
52 | AGATATAA | 0.208 ± 0.0225
53 | ATAGATAC | 0.26 ± 0.0116
54 | AAATATTC | 0.306 ± 0.0275
55 | AGATTTGC | 0.4695 ± 0.00449
56 | ATCACACA | 0.274 ± 0.0193
57 | ATTACGTA | 0.354 ± 0.0309
58 | AATATTAT | 0.211 ± 0.0854
59 | AGATCGGG | 0.239 ± 0.0369
60 | ATTTGTAG | 0.21 ± 0.125
61 | AATCCAAA | 0.4128 ± 0.00044
62 | ACAGAATC | 0.45398 ± 0.00026
63 | ACAAGATA | 0.322 ± 0.00757
64 | AGAATCTC | 0.469 ± 0.0125
65 | AGATTCAG | 0.238 ± 0.0658
66 | ACGGTATC | 0.297 ± 0.0236
67 | AAAATCAC | 0.36 ± 0.0307
68 | AAAAAAAT | 0.286 ± 0.0488
69 | ATCTACAC | 0.34 ± 0.0325
70 | ATTTGCAA | 0.304 ± 0.00257
71 | AGTAATCG | 0.296 ± 0.00931
72 | AAGCAATC | 0.386 ± 0.0251
73 | ATCCGCCG | 0.216 ± 0.0636
74 | ATCCCAGA | 0.276 ± 0.00637
75 | AGGATCTC | 0.402 ± 0.0113

Row | Sequence | binding signal [E-score]
76 | AATCTGTG | 0.411 ± 0.0099
77 | ATATTGAA | 0.203 ± 0.00588
78 | ACAAGGAT | 0.227 ± 0.00244
79 | AATCGCGC | 0.311 ± 0.0585
80 | ATCAAATC | 0.36 ± 0.00877
81 | AATCAACT | 0.274 ± 0.00959
82 | AGTATCAG | 0.272 ± 0.0918
83 | ATATCATG | 0.373 ± 0.00698
84 | AATCCCAG | 0.342 ± 0.0163
85 | AATCTGGA | 0.452 ± 0.00746
86 | ATCTCCGG | 0.318 ± 0.0623
87 | CACATATC | 0.207 ± 0.0307
88 | AGCAAATC | 0.4187 ± 0.000896
89 | ATCGTCTA | 0.208 ± 0.048
90 | AGATCGCG | 0.464 ± 0.00467
91 | AACACAAT | 0.213 ± 0.0479
92 | AGGGGAAT | 0.32 ± 0.0496
93 | AATCAATC | 0.25188 ± 0.000161
94 | ATTACACC | 0.334 ± 0.0466
95 | AAAGAAAT | 0.26 ± 0.02
96 | ACGAATCC | 0.361 ± 0.00735
97 | ACTAAAAT | 0.281 ± 0.0324
98 | ATCCACAA | 0.29 ± 0.0043
99 | AATCTTCG | 0.404 ± 0.0151
100 | ATGATCTC | 0.237 ± 0.0252

Row | Sequence | binding signal [E-score]
101 | AAGATCCA | 0.24 ± 0.0941
102 | AAAATTTT | 0.271 ± 0.0157
103 | CAAATCGC | 0.32 ± 0.038
104 | AGAATCAG | 0.39 ± 0.0152
105 | AAGGATCT | 0.335 ± 0.00404
106 | AATCAGGT | 0.32 ± 0.0381
107 | AGATAGAT | 0.267 ± 0.0623
108 | ATTTCATG | 0.332 ± 0.0188
109 | AGACAGAT | 0.222 ± 0.0932
110 | AATCTATA | 0.402 ± 0.0321
111 | ATCCGCAG | 0.223 ± 0.00544
112 | ATTTTAGA | 0.221 ± 0.0235
113 | ATCAGGAA | 0.288 ± 0.064
114 | ATCGCGCA | 0.358 ± 0.0372
115 | AGGGATAT | 0.353 ± 0.00472
116 | ATCTTCAC | 0.352 ± 0.00871
117 | AATCGCGA | 0.376 ± 0.0188
118 | AGATCCCA | 0.219 ± 0.0112
119 | ATCTCTGA | 0.269 ± 0.143
120 | AAATCTTG | 0.4213 ± 0.00314
121 | AGTATCTC | 0.235 ± 0.067
122 | ATCACATA | 0.212 ± 0.0312
123 | AATCTAAT | 0.412 ± 0.0116
124 | ATTCCGCG | 0.256 ± 0.00946
125 | CAATCGAA | 0.202 ± 0.113

Row | Sequence | binding signal [E-score]
126 | AGATCGTA | 0.283 ± 0.0295
127 | AATCCGGA | 0.42 ± 0.0333
128 | AATCTGAT | 0.414 ± 0.0225
129 | AAAATCCT | 0.433 ± 0.0284
130 | AATACGAA | 0.205 ± 0.0658
131 | AGAATATC | 0.4346 ± 0.00342
132 | ACGGAATC | 0.453 ± 0.0108
133 | CAATCCGA | 0.35 ± 0.00607
134 | AATCCCTA | 0.281 ± 0.0127
135 | ATTGCGCA | 0.301 ± 0.0513
136 | ATCCGTGA | 0.236 ± 0.116
137 | ATCCTCAA | 0.322 ± 0.0217
138 | ATCTCTGC | 0.311 ± 0.0301
139 | ATTTTCCC | 0.304 ± 0.0203
140 | ATCTCCAT | 0.335 ± 0.0406
141 | AAGTAATC | 0.337 ± 0.0373
142 | ACTGATAC | 0.204 ± 0.0454
143 | ATCTTGTA | 0.28 ± 0.00362
144 | AATCCGTG | 0.322 ± 0.0593
145 | AACGTAAT | 0.361 ± 0.0152
146 | ATATCGCC | 0.333 ± 0.0165
147 | AGATTATC | 0.398 ± 0.0119
148 | AACACGAT | 0.237 ± 0.0225
149 | AATCACAT | 0.265 ± 0.0229
150 | ATAAGATC | 0.33 ± 0.000581

Row | Sequence | binding signal [E-score]
151 | ACAGAATA | 0.257 ± 0.0299
152 | ATTTATTG | 0.216 ± 0.0481
153 | AAGAAATA | 0.222 ± 0.0864
154 | ATTCAGGA | 0.206 ± 0.0808
155 | ATCCTGGC | 0.244 ± 0.119
156 | ATTCTTAA | 0.276 ± 0.0327
157 | ATTGCAGA | 0.253 ± 0.0406
158 | ATATTAGA | 0.212 ± 0.0145
159 | AGATCTCA | 0.413 ± 0.0152
160 | ATCTCTTA | 0.337 ± 0.015
161 | AAGGATTC | 0.3738 ± 0.00237
162 | AGATTTAT | 0.261 ± 0.0998
163 | AGGATATA | 0.211 ± 0.0455
164 | AGATCTTA | 0.347 ± 0.0143
165 | AAATAATA | 0.227 ± 0.0112
166 | AATCGGCA | 0.245 ± 0.0624
167 | AATCTGTC | 0.391 ± 0.00978
168 | CAATCATA | 0.255 ± 0.00353
169 | CAAATACG | 0.225 ± 0.0583
170 | AATATATT | 0.285 ± 0.0974
171 | ATTCTCGG | 0.229 ± 0.0773
172 | AATATTAC | 0.235 ± 0.084

Reference: paper PMC5836133, “The intracellular immune receptor Rx1 regulates the DNA-binding activity of a Golden2-like transcription factor”
